According to PubChem BioAssay (NCI):
Compounds without any hit were thinned out: in the full panel of roughly 83,000, 20% have a hit.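 Compound tested at a single concentration for 48 hours in 96-well plates; a percent growth value below 10 was scored as active.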 Unmarked numbers belong to inactive results. Activity calls are given as the source filed them.

What was measured:
Test in all cases: NCI-60 one-dose screen, 48 h (100 = growth as untreated, 0 = no growth, -100 = all killed)
Conditions in all cases: 10 µM unless noted
DU-145 prostate = tested on: DU-145 prostate
K-562 leukemia = tested on: K-562 leukemia
MALME-3M melanoma = tested on: MALME-3M melanoma
MDA-MB-231 breast = tested on: MDA-MB-231 breast
SF-268 CNS = tested on: SF-268 CNS
SF-295 CNS = tested on: SF-295 CNS
SF-539 CNS = tested on: SF-539 CNS
UACC-257 melanoma = tested on: UACC-257 melanoma
M14 melanoma = tested on: M14 melanoma

Row | SMILES | growth (DU-145 prostate) | growth (K-562 leukemia) | growth (MALME-3M melanoma) | growth (MDA-MB-231 breast) | growth (SF-268 CNS) | growth (SF-295 CNS) | growth (SF-539 CNS) | growth (UACC-257 melanoma) | growth (M14 melanoma)
1 | COc1ccc(C(=O)/C=C/c2cn(Cc3ccc(Cl)cc3)c3ccccc23)cc1 | 87.4% | 15.5% | 59.9% | 64.5% | 72.4% | 60.2% | 55.8% | 81.8% | -60.1% (active)
2 | Fc1ccc(C2CC(c3cccc(Nc4ccncc4)c3)=NN2c2cc(Cl)cc(Cl)c2)cc1 (stereo unspecified) | 30.2% | 0.115% (active) | 15.3% | 61.4% | 72.4% | 63.3% | 83% | 85.9% | 104%
3 | CC1(C)CN(c2cnc(C(=O)Nc3cc(F)cc4cccnc34)cn2)CCN1 | 101% | 36.3% | 47.5% | 58% | 74.6% | 97.8% | 83.7% | 93.5% | 70.8%
4 | CCCCc1ccc(Nc2nnc(SCC(=O)NC(=O)NCC)s2)cc1 | 104% | 91.6% | 97.2% | 88.1% | 92.4% | 110% | 96.4% | 113% | 107%
5 | COc1cc(NCC(O)CN(CC(C)C)CC(C)C)c2nc(C)ccc2c1 (stereo unspecified) | 97.9% | 78.4% | 119% | 55.9% | 78.9% | 100% | 108% | 54.1% | 88.6%
6 | O=C(/C=C\c1ccc(OCCCCCC[P+](c2ccccc2)(c2ccccc2)c2ccccc2)cc1)c1ccc2c(c1)OCCO2 | 6.93% (active) | 2.43% (active) | -15.3% (active) | 2.28% (active) | -4.06% (active) | -17.4% (active) | 3.93% (active) | -5.23% (active) | -3.09% (active)
7 | CC1(C)CCCN1CCCN1c2ccccc2Sc2ccc(Cl)cc21 | 78.5% | 14.2% | 67.2% | 45.5% | 76.3% | 68.2% | 78.2% | 105% | 39.1%
8 | C/C(=C(/c1ccccc1)c1ccc(OCC(O)CN2CCOCC2)cc1)c1ccccc1 (stereo unspecified) | 98.1% | 19.7% | 75.3% | 104% | 104% | 108% | 74.2% | 93.4% | -45.1% (active)
9 | COc1ccc(-c2nc(N/N=C/c3ccco3)nc(N3CCOCC3)c2C#N)cc1 | 93.2% | 87.6% | 59.5% | 86.1% | 80.1% | 90.1% | 74.2% | 94.8% | 85.3%
10 | Cn1c(COC(=O)NCCc2ccccn2)nc2c(N3CCOCC3)nc(Cl)nc21 | 8% (active) | 2.75% (active) | -71.2% (active) | -64.5% (active) | 46% | 71.7% | -19.8% (active) | 18.1% | -59.2% (active)
11 | Clc1ccc(C2CC(c3cccc(Nc4ccncc4)c3)=NN2c2ccc(Cl)cc2)cc1 (stereo unspecified) | 17.6% | -1.93% (active) | -64.4% (active) | 19% | 60.2% | -79.2% (active) | 71.2% | 64.7% | -80.1% (active)
12 | COc1ccc(-c2nc(N/N=C/c3cccc(O)c3)nc(N3CCOCC3)c2C#N)cc1 | 56% | 58.3% | 65.9% | 74.9% | 78.8% | 69.7% | 54.5% | 57.9% | 57.5%
13 | Cn1c(COC(=O)N2CCCCC2)nc2c(N3CCOCC3)nc(-c3ccccc3)nc21 | -87% (active) | 3.43% (active) | -85.2% (active) | -71.6% (active) | -78.5% (active) | 21.6% | -91.9% (active) | -76.3% (active) | -59.8% (active)
14 | C[C@@H]1CN(Cc2ccc(/C=C/c3n[nH]c4ccc5nc(-c6cn[nH]c6C(F)(F)F)c6c(c5c34)CCCC6)cc2)C[C@H](C)O1 | 27.7% | 10.4% | 41.2% | 12.9% | 36.5% | 38.4% | 7.28% (active) | 75.5% | 18.9%
15 | Cc1cc(NC(=O)c2cnc(N3CCN(CCOCCOCCOCCOCCC(=O)N[C@H](C(=O)N4C[C@H](O)C[C@H]4C(=O)N[C@@H](C)c4ccc(-c5scnc5C)cc4)C(C)(C)C)CC3)cn2)c2ncccc2c1 | 35% | 6.65% (active) | -31.7% (active) | -61.6% (active) | 8.05% (active) | -14.9% (active) | -75.5% (active) | -5.78% (active) | -33.7% (active)
16 | S=c1[nH]cccc1-c1nnc2n1Nc1nc3ccc(Cl)cc3cc1CS2 | 117% | 97.5% | 110% | 89.9% | 101% | 98.5% | 97.7% | 102% | 98.6%
17 | O=C(NCCN1CCOCC1)OCc1nc2nc(Cl)nc(N3CCOCC3)c2[nH]1 | 8.23% (active) | 6.62% (active) | 50% | 22.9% | 27% | 94.6% | -15.8% (active) | 69.2% | 9.49% (active)
18 | CCCCCCCCCCCCC1CCC/C=C\CCC(=O)O1 (stereo unspecified) | 115% | 101% | 108% | 99.3% | 101% | 103% | 104% | 119% | 95.2%
19 | COC(=O)Nc1ccc(NC(=O)OC)cc1 | 110% | 103% | 105% | 120% | 103% | 99.7% | 106% | 66.3% | 83.7%
20 | Cc1ccc(C2CC(c3cccc(Nc4ccncc4)c3)=NN2c2ccc(Cl)cc2)cc1 (stereo unspecified) | -93.3% (active) | -18.8% (active) | -86% (active) | -86% (active) | -72% (active) | -85.6% (active) | -96.2% (active) | -35.1% (active) | -57.3% (active)
21 | COc1cc(NCC(C)(O)CN(CC(C)C)CC(C)C)c2nc(C)ccc2c1 (stereo unspecified) | 110% | 67.4% | 94% | 69.5% | 93.7% | 83.3% | 96.1% | 93.1% | 91.5%
22 | COc1cc(NCC(O)CN(CC(C)C)C2CCCC2)c2ncccc2c1 (stereo unspecified) | 98.4% | 73.2% | 147% | 66.8% | 82.7% | 92.2% | 99.8% | 85.5% | 95.8%
23 | Cc1ccc(C2CC(c3cccc(Nc4ccncc4)c3)=NN2c2ccccc2)cc1 (stereo unspecified) | -72.2% (active) | -15.6% (active) | -92.8% (active) | -87.9% (active) | -73.1% (active) | -91.3% (active) | -96.9% (active) | -55.7% (active) | -49.8% (active)
24 | COc1cc(/C=C2\C(=O)N(Cc3ccc(Cl)cc3)c3ccccc32)cc(OC)c1OC | -39.1% (active) | 8.83% (active) | 65.5% | 23.3% | 10.9% | 40.9% | 23.3% | 21.9% | 37.7%
25 | O=S(=O)(NCCNc1nccc(-c2c(-c3cccc(F)c3)nc3occn23)n1)c1cccc2ccccc12 | 53.3% | 19% | 56.1% | 58.5% | 38.6% | 58.6% | 96.7% | 77.4% | 54.8%
26 | C#Cc1cccc(NC(=O)Nc2cccc(N=C=S)c2)c1 | 107% [8.25 µM] | 107% [8.25 µM] | 90.6% [8.25 µM] | 94.5% [8.25 µM] | 95.4% [8.25 µM] | 101% [8.25 µM] | 102% [8.25 µM] | 102% [8.25 µM] | 98.5% [8.25 µM]
27 | C=C(C)[C@H]1CC/C(C)=C/CC[C@]2(C)O[C@H]2CC/C(COC(=O)[C@@H](OC(C)=O)[C@H](NC(=O)c2ccccc2)c2ccccc2)=C\[C@@H]1O | 102% | 129% | 100% | 88.5% | 90.2% | 88.8% | 87.2% | 83.1% | 90.6%
28 | COc1cc(/C=C/C(=O)c2c(C)oc3nc[nH]c(=O)c23)ccc1O | 116% | 111% | 103% | 106% | 99.6% | 99.3% | 97.5% | 96.6% | 99.6%
29 | CN1CCN(CCCOc2ccc3ncnc(Nc4ccc(Oc5cccc(C(F)(F)F)c5)c(Cl)c4)c3c2)CC1 | -8.56% (active) | -13.1% (active) | -90.2% (active) | -74.6% (active) | 28.1% | -64.7% (active) | -89.3% (active) | -53.5% (active) | -62.8% (active)
